# The list is not random: actives were taken first. Their share in the collection is about 19%.
# HT1080NT lethal: kills 2HG-producing HT-1080-NT fibrosarcoma cells; Potency, µM (highest dose often 46.1 µM), for the others: top-dose activity, negative = less viability, hits mostly cytotoxic; AID 686970; HT-1080-NT fibrosarcoma viability, CellTiter-Glo ATP luminescence, 48 h; 360,000 compounds, 1.6% hits;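 further: NT is the 2HG producing partner of a matched IDH1 knockdown line; potency means the concentration at half of the fitted maximal effect; 0% = DMSO-treated cells and -100% = media-only wells without cells; nearly all actives have a fitted effect of over 55% in size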
#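 Toxicity toward the 2HG-producing NT line was scored as %Activity, normalised to DMSO and no-cell wells, from CellTiter-Glo luminescence after 48 hours' treatment.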
# ELG1 DNA repair: inhibitors of ELG1-dependent DNA repair in HEK293T cells | 330,000 compounds, 2.3% hits | AID 504467 | Potency, µM (series often up to 46.1 µM), without a hit: at the top dose activity change, negative = inhibition, usual class: inhibitors | HEK293T ELG1-luciferase reporter, luminescence, 16 h; DNA damage induced by 5-fluorouridine; further: potency means the concentration at half of the fitted maximal effect; nearly all actives have a fitted effect of over 55% in size
#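 Step one: seed 2,000 cells per well. Step two: pin-transfer compound or DMSO alongside 5-fluorouridine. Step three: incubate 16 hr, 37 °C, 5% CO2. Step four: add ONE-Glo, wait 30 min, read luminescence.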
# HT1080 IDH1KD tx: toxicity to HT-1080 IDH1 knockdown cells (counter line); HT-1080 IDH1 knockdown viability, ATP luminescence, 48 h; Potency, µM (titrated, usually from 46.1 µM), inactives show at the top dose activity, negative = toxicity, actives largely listed as cytotoxic; 360,000 compounds, 2% hits;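 further: potency means the concentration at half of the fitted maximal effect; 0% = DMSO wells and -100% = cell-free medium wells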
#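 Assay cells: HT-1080 with IDH1 knockdown, 750 per well, RPMI/5% FBS. Exposure: 48 h at 37 °C following 2 h pre-incubation. Read: CellTiter-Glo luminescence; fitted concentration-response, curve class assigned.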
# DT40 TDP1 CPT: growth inhibition of DT40 Tdp1-/-;hTDP1 cells with camptothecin (screen for TDP1 inhibitors). Potency, µM (top dose mostly 46.2 µM), inactives show at the top dose activity change, negative = growth inhibition, usual class: inhibitors. 420,000 compounds, 12% hits. chicken DT40 Tdp1-/-;hTDP1 cells + 20 nM CPT, ATP luminescence, 48 h; further: potency means the concentration at half of the fitted maximal effect; nearly all actives have a fitted effect of over 55% in size
#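 Chicken DT40 Tdp1-/- cells stably complemented with human TDP1 were seeded at 400 cells/well in medium containing 20 nM camptothecin, exposed to pin-transferred compounds, and grown at 37 °C for at least 48 hr. Viability was read as ATP luminescence.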
# IL1B secr inh: inflammasome signaling inhibition, IL-1 beta readout. THP-1 LPS/ATP IL-1B secretion, AlphaLISA, 16 h; stronger effect = lower value. 360,000 compounds, 4.7% hits. activity change, % at 57.5 µM; in the data active means activity change below about -50%; inconclusive means mostly about -30% to -49%
#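 Secreted IL-1B measured by AlphaLISA bead assay after 16 h compound exposure of THP-1 cells; compounds (final up to 57.5 uM) added 1 h before LPS (250 ng/mL) and ATP (1.25 mM) stimulation; lower signal means less secretion.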
# DT40 TDP1 no CPT: qHTS for Inhibitors of human tyrosyl-DNA phosphodiesterase 1 (TDP1): qHTS in cells in absence of CPT | 420,000 compounds, 15% hits | DT40 Tdp1-/- hTDP1 cells, no CPT, ATP luminescence, 48 h | Potency, µM (top dose mostly 46.2 µM), inactives show top-dose activity change, negative = growth inhibition, hits mostly inhibitors; further: potency means the concentration at half of the fitted maximal effect; nearly all actives have a fitted effect of over 55% in size
#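 Growth of hTDP1-complemented DT40 Tdp1-knockout cells is measured by ATP luminescence after at least 48 hr compound exposure at 37 °C, with DMSO substituting for the 20 nM CPT used in the parallel screen.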
# Starred values were filed as active, the others as inactive; ? = inconclusive; . = no result shown. Unless noted, the call rests on the fitted dose curve; in most records, active means well fitted curve in the direction sought with a large enough effect; inconclusive means small, poorly fitted or top-dose-only effect, or another doubt; inactive means no such curve, though single readings can be large; an effect the other way counts as inactive or inconclusive. Unless noted, on the % scale 0 is the no-effect control and ±100 the full control effect.
SMILES,HT1080NT lethal,ELG1 DNA repair,HT1080 IDH1KD tx,DT40 TDP1 CPT,IL1B secr inh,DT40 TDP1 no CPT
CCCC(=O)NC(C)c1nc2ccccc2n1C (centres undefined),13%,11%,-1%,-7%,2,-5%
COC(=O)C1Cc2c([nH]c3ccccc23)C2(CCN(Cc3ccccc3)CC2)N1 (centres undefined),18µM*,-13%,18µM*,?,-86*,21µM*
COc1ccc(Nc2oc(/C=C/c3ccc(OC)c(OC)c3)nc2C#N)cc1,.,.,.,19%,.,-3%
Cc1cc(C)nc(/N=C(\NC(=O)C(C)(C)C)Nc2ccc(F)cc2)n1,19%,10%,22%,7%,9,-3%
CC(C)Oc1ccc(CNC(=O)c2ccc3c(c2)N(Cc2ccc(F)cc2)CCS3)cc1,.,.,.,10µM*,.,7.3µM*
CC(C)C(=O)N1CCN(c2ccccc2NC(=S)NC(=O)Cc2ccccc2)CC1,7%,.,11%,?,-11,?
COc1ccc(-n2nc(C(=O)NCC(=O)Nc3cc(OC)c(OC)c(OC)c3)c3ccccc3c2=O)cc1Cl,-22%,?,-24%,?,0,1.6µM*
Cc1[nH]n(-c2ccccc2)c(=O)c1/C=N\NC(=O)C1COc2ccccc2O1 (centres undefined),?,?,?,3.3µM*,19,5.2µM*
CCCCCn1c(SCC(=O)c2ccccc2)nc2cc(C(=O)NCC3CCCO3)ccc2c1=O (centres undefined),17%,.,11%,4%,13,17%
O=C(c1cccn1-c1nnc(N2CCCC2)s1)N1CCN(c2ccc(F)cc2)CC1,.,.,.,16µM*,.,18µM*
COc1ccc(C(=O)N2CCC3(CCN(C(=O)Nc4ccccc4)CC3)CC2)cc1,.,.,.,9%,.,?
Cc1ccc(S(=O)(=O)N2C[C@H]3C(=O)C[C@@H](c4ccccc4)N(S(=O)(=O)c4ccccc4C)[C@H]3C[C@H]2c2ccccc2)cc1,19%,.,6%,?,6,?
C[C@@H]1CN([C@H](C)CO)C(=O)CCCn2cc(nn2)CO[C@H]1CN(C)C(=O)c1ccncc1,11%,.,4%,-2%,-5,-12%
Cn1cc(CNC(=O)CC2C(=O)NCCN2CC(C)(C)C)cn1 (centres undefined),2%,11%,7%,24%,-17,4%
CC(C)(C)c1ccc(Cn2cnc(-c3ccc([N+](=O)[O-])cc3)c2)cc1,-15%,?,-12%,23µM*,?,23µM*
COc1c(N2CCN(C(=S)NCc3ccccc3)C(C)C2)c(F)cc2c(=O)c(C(=O)O)cn(C3CC3)c12 (centres undefined),?,-24%,18µM*,?,-7,23µM*
COc1ccc(Br)cc1CN1C(=O)c2ccccc2C1C(=O)NC1CCCCCC1 (centres undefined),.,.,.,?,.,-66%
COc1ccc(Br)cc1CN(C)C(=O)Cc1ccc(S(=O)(=O)N2CCOCC2)s1,-1%,-28%,-10%,?,-2,21µM*
N#CC(C#N)=Cc1cc2ccccc2nc1N1CCCCC1,-7%,0%,-4%,21µM*,-104*,21µM*
COc1cccc(C(NC(C)=O)c2nc(-c3ccoc3)cs2)c1 (centres undefined),19%,.,0%,1%,-1,-3%
Cn1c(=O)c(=O)n(C)c2cc(S(=O)(=O)N3CCN(c4ccccc4)CC3)ccc21,.,.,.,?,.,-26%
